# Values quoted from earlier work, collected in PubChem BioAssay AID977611.
# Among all 3,900 compounds or so, about 3,900 (100%) were called active. The limit is not given here; nearly all actives have Kd up to about 4200 µM. So high a share suggests a set chosen from earlier hits. Some of the results follow. Starred links: 1 amine or outer side, 2 acyl side, 3 side chain; linkers in the order of their positions; H or OH if unused. *1 amine or outer side, *2 acyl side, *3 side chain or, on linkers, in order; H or OH if unused. Where a SMILES comes first, the peptide text is derived from it. Non-standard residues stand in square brackets, D forms with d. Square brackets hold non-standard residues; d marks the D form. Residues, ends and D or L forms follow the SMILES beside them. Peptide text beside a SMILES is read from it. [ ]: non-standard residue; d: D form. X1 = O=C([C@H](Cc1ccc(OS(O)(O)O)cc1)N[*:1])[*:2]; Thr(P(OH)3+) = C[C@@H](O[P+](O)(O)O)[C@H](N)C(=O)O
# Test: PubChem AID 977611
# Conditions: PDB protein-ligand complexes, literature Kd
molecule,measurement,setting,value
H-MRYGQSPNM-OH,Kd,"protein: Protein HTP-2, PDB entry 4tzn",0.3 µM (active)
H-EPQYEEIPIYL-OH,Kd,"protein: P56 LCK Tyrosine kinase, PDB entry 1lcj",0.001 µM (active)
NCC(=O)N[C@@H](CCCN=C(N)N)C(=O)NCC(=O)N[C@@H](CC(=O)O)C(=O)N[C@@H](CO)C(=O)N1CCC[C@H]1C(=O)O,Kd,"protein: Integrin alpha 5-beta 1, PDB entry 4wk2",0.115 µM (active)
CC[C@H](C)[C@H](NC(=O)[C@H](CCC(=O)O)NC(=O)[C@H](CC(C)C)NC(=O)[C@@H](NC(=O)[C@H](CC(=O)O)NC(=O)[C@@H]1CCCN1C(=O)[C@H](CC(=O)O)NC(=O)[C@@H](N)CC(N)=O)[C@@H](C)O[P+](O)(O)O)C(=O)N[C@@H](Cc1ccc(O)cc1)C(=O)N[C@@H](CO)C(=O)O (H-NDPD[Thr(P(OH)3+)]LEIYS-OH),Kd,"protein: Serine/threonine-protein kinase RAD53, PDB entry 2a0t",15 µM (active)
O=C1CCN([C@H]2C[C@H](O)[C@@H](CO[P+](O)(O)O)O2)C(=O)N1,Kd,"protein: Thymidylate synthase, PDB entry 4knz",8.5 µM (active)
H-NELNNNAP-OH,Kd,"protein: SPRY DOMAIN-CONTAINING SOCS BOX PROTEIN 1, PDB entry 2jk9",0.15 µM (active)
CC(C)C[C@H](NC(=O)[C@@H](N)CC(=O)O)C(=O)N[C@@H](Cc1ccc(O[P+](O)(O)O)cc1)C(=O)N[C@@H](CC(=O)O)C(=O)N[C@@H](Cc1ccc(O[P+](O)(O)O)cc1)C(=O)N[C@@H](Cc1ccc(O[P+](O)(O)O)cc1)C(=O)N1CCC[C@H]1C(=O)O,Kd,"protein: THROMBIN, LIGHT CHAIN & THROMBIN, HEAVY CHAIN, PDB entry 4ch2",1.03 µM (active)
CC(C)C[C@H](N)C(=O)N[C@@H](Cc1ccc(O[P+](O)(O)O)cc1)C(=O)N[C@@H](CC(=O)O)C(=O)O,Kd,"protein: THROMBIN, LIGHT CHAIN & THROMBIN, HEAVY CHAIN, PDB entry 4ch8",1.03 µM (active)
CC[C@H](C)[C@H](NC(=O)[C@H](Cc1ccc(O[P+](O)(O)O)cc1)NC(=O)[C@H](CC(=O)O)NC(=O)[C@@H](N)CC(N)=O)C(=O)N[C@@H](CC(=O)O)C(=O)N[C@@H](CC(N)=O)C(=O)N1CCC[C@H]1C(=O)O (H-ND[X1]IDNP-OH),Kd,"protein: E3 ubiquitin-protein ligase CBL, PDB entry 3bun",0.61 µM (active)
NC(=O)CC[C@H](NC(=O)[C@@H](N)Cc1cnc[nH]1)C(=O)N[C@@H](Cc1ccc(O[P+](O)(O)O)cc1)C(=O)N[C@@H](Cc1ccc(O[P+](O)(O)O)cc1)C(=O)N[C@@H](CC(N)=O)C(=O)N[C@@H](CC(=O)O)C(=O)N[C@@H](Cc1ccccc1)C(=O)N1CCC[C@H]1C(=O)O (H-HQ[X1][X1]NDFP-OH),Kd,"protein: Grb2 SH2 domain, pY-Clamp Shc1_pY239/240, PDB entry 4jmh",0.0021 µM (active)
NC1C=CN([C@@H]2O[C@H](CO[P+](O)(O)O[C@H]3[C@@H](O)[C@H](n4cnc5c4NC(N)NC5=O)O[C@@H]3CO[P+](O)(O)O[C@H]3[C@@H](O)[C@H](n4cnc5c4NC(N)NC5=O)O[C@@H]3CO[P+](O)(O)O[C@H]3[C@@H](O)[C@H](n4cnc5c4NC(N)NC5=O)O[C@@H]3CO[P+](O)(O)O)[C@@H](O[P+](O)(O)O)[C@H]2O)C(=O)N1 (stereo partly drawn),Kd,"protein: Heat resistant RNA dependent ATPase, PDB entry 4i67",0.45 µM (active)
NC1NC(=O)c2ncn([C@H]3CC[C@@H](CO[P+](O)(O)O[P+](O)(O)O[P+](O)(O)O)O3)c2N1 (stereo partly drawn),Kd,"protein: DNA polymerase X from Thermus thermophilus HB8, PDB entry 3au6",0.012 µM (active)
NC1NC(=O)c2ncn([C@@H]3O[C@H](CO[P+](O)(O)O[P+](O)(O)O)[C@@H](O)[C@H]3O)c2N1 (stereo partly drawn),Kd,PDB entry 4lps,1.8 µM (active)
same,Kd,"protein: Atlastin-1, PDB entry 4ido",11.6 µM (active)
same,Kd,"protein: Methylmalonyl-CoA mutase accessory protein, PDB entry 4jyc",0.2 µM (active)
same,Kd,"protein: Ras-related protein Rab-8A with Guanine nucleotide exchange factor GRAB, PDB entry 4li0",0.26 µM (active)
same,Kd,"protein: Ras-related protein Rab-8A, PDB entry 4lhv",0.0001 µM (active)
NC1NC(=O)c2ncn([C@@H]3O[C@H](CO[P+](O)(O)O[P+](O)(O)O[P+](O)(O)O)[C@@H](O)[C@H]3O)c2N1 (stereo partly drawn),Kd,"protein: ADP-ribosylation factor 6, PDB entry 4kax",17 µM (active)
NC1NC(=O)c2ncn([C@@H]3O[C@H](CO[P+](O)(O)O[P+](O)(O)N[P+](O)(O)O)[C@@H](O)[C@H]3O)c2N1 (stereo partly drawn),Kd,"protein: Atlastin-1, PDB entry 4idn",5.77 µM (active)
same,Kd,"protein: GTPASE IMAP FAMILY MEMBER 7, PDB entry 3zjc",9 µM (active)
same,Kd,"protein: Methylmalonyl-CoA mutase accessory protein, PDB entry 4jyb",0.11 µM (active)
O=C(O)c1c[nH]c2ccccc12,Kd,"protein: INTEGRASE, PDB entry 4ahu",5400 µM (active)
O=C(O)CCc1c[nH]c2ccccc12,Kd,"protein: Protease (Q7K, L33I, L63I, C67A, C95A mutation), PDB entry 4ejl",7.2 µM (active)
H-VGMHSKGTQTA-OH,Kd,"protein: DYNEIN LIGHT CHAIN 1, CYTOPLASMIC, PDB entry 3zke",0.16 µM (active)
CSCC[C@H](NC(=O)CNC(=O)[C@@H](N)C(C)C)C(=O)N[C@@H](Cc1cnc[nH]1)C(=O)N[C@@H](CO[P+](O)(O)O)C(=O)N[C@@H](CCCCN)C(=O)NCC(=O)N[C@H](C(=O)N[C@@H](CCC(N)=O)C(=O)N[C@H](C(=O)O)[C@@H](C)O)[C@@H](C)O,Kd,"protein: DYNEIN LIGHT CHAIN 1, CYTOPLASMIC, PDB entry 3zkf",0.96 µM (active)
NCc1csc(-c2cccs2)n1,Kd,"protein: CATIONIC TRYPSIN, PDB entry 4aba",153 µM (active)
Cc1noc(C)c1-c1cc(NS(=O)(=O)c2ccccc2)cc(C(=O)O)c1,Kd,"protein: ATPase family AAA domain-containing protein 2 ATAD2A bromodomain, PDB entry 4tu4",175 µM (active)
O=C(O)c1cccc2ccoc12,Kd,"protein: INTEGRASE, PDB entry 4ahs",6400 µM (active)
O=C(O)Cc1cc(O)ccc1O,Kd,"protein: HOMOGENTISATE 1,2-DIOXYGENASE, PDB entry 4aq6",15.8 µM (active)
CC(C)C[C@H](NC(=O)[C@H](CC(C)C)NC(=O)CNC(=O)[C@@H](NC(=O)[C@H](CC(=O)O)NC(=O)[C@H](CC(=O)O)NC(=O)[C@H](Cc1ccc(OS(O)(O)O)cc1)NC(=O)[C@H](Cc1ccc(OS(O)(O)O)cc1)NC(=O)[C@H](CO)NC(=O)[C@@H](NC(=O)[C@@H](NC(=O)CNC(=O)[C@H](Cc1ccccc1)NC(=O)[C@@H](NC(=O)[C@H](CCC(=O)O)NC(=O)[C@@H](N)C(C)C)[C@@H](C)O)[C@@H](C)O)[C@@H](C)O)C(C)C)C(=O)O (H-VETFGTTS[X1][X1]DDVGLL-OH),Kd,"protein: CC chemokine (CCL11/ eotaxin-1), PDB entry 2mpm",1.3 µM (active)
H-AFFAQLQLDAETGEFL-OH,Kd,"protein: Kelch-like ECH-associated protein 1, PDB entry 2flu",0.02 µM (active)
CC(C)C[C@H](NC(=O)[C@H](Cc1ccccc1)NC(=O)[C@H](CCC(=O)O)NC(=O)[C@H](C)NC(=O)[C@@H](NC(=O)[C@H](CC(C)C)NC(=O)[C@H](CCC(=O)O)NC(=O)[C@H](CC(=O)O)NC(=O)[C@H](CCC(=O)O)NC(=O)[C@H](CO)NC(=O)[C@H](C)N)C(C)C)C(=O)N[C@@H](CCC(N)=O)C(=O)N[C@@H](CC(=O)O)C(=O)N[C@@H](CCC(N)=O)C(=O)N[C@@H](CC(N)=O)C(=O)O (H-ASEDELVAEFLQDQN-OH),Kd,"protein: PEROXISOMAL MEMBRANE PROTEIN PEX14, PDB entry 4bxu",0.1 µM (active)
CC(C)C[C@H](NC(=O)[C@@H](N)CO)C(=O)N[C@@H](CCC(=O)O)C(=O)N[C@H](C(=O)N[C@H](C(=O)N[C@@H](CCC(=O)O)C(=O)N[C@@H](C)C(=O)N[C@@H](CC(=O)O)C(=O)N[C@@H](C)C(=O)N[C@H](C(=O)N[C@@H](Cc1ccccc1)C(=O)N[C@H](C(=O)N[C@@H](CCC(N)=O)C(=O)O)C(C)C)[C@@H](C)O)[C@@H](C)O[P+](O)(O)O)C(C)C (H-SLEV[Thr(P(OH)3+)]EADATFVQ-OH),Kd,"protein: FHA1 Domain of Rad53, PDB entry 1k3q",0.3 µM (active)
